These results are taken from PubChem BioAssay (NCI).

The panel holds about 83,000 compounds, 20% with a hit somewhere; the sample as a whole holds those more often.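 Cells were grown in 96-well plates and exposed to the test compound at a single concentration for 48 hours; results are reported as percent growth, with values below 10 considered active.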 A number with no mark means an inactive call. Active and inactive are the calls of the source.

Some test systems named below: HCT-15 colon; HT29 colon; SNB-75 CNS; SNB-19 CNS; PC-3 prostate; SK-MEL-5 melanoma; UACC-62 melanoma; LOX IMVI melanoma; SK-MEL-28 melanoma; SK-MEL-2 melanoma; EKVX NSCLC; SN12C renal; UO-31 renal; TK-10 renal; ACHN renal; CAKI-1 renal; A498 renal; CCRF-CEM leukemia; MOLT-4 leukemia; U251 CNS.
Holding throughout (assay): NCI-60 one-dose screen, 48 h (100 = growth as untreated, 0 = no growth, -100 = all killed)
Holding throughout (details): 10 µM unless noted

Turning to `CCOC(=O)c1cc(C(=O)c2cc(OC)cc(OC)c2)n2ncccc12`, the growth was 21.5% in the assay with HCT-15 colon; 7.23% (active) in the assay with HT29 colon; 23.5% with SNB-75 CNS; 47.1% with SNB-19 CNS; 36.2% in the assay with PC-3 prostate; 26% in the assay with SK-MEL-5 melanoma. Moreover, the growth with UACC-62 melanoma is 26.2%; with LOX IMVI melanoma it was 39.7%; in the assay with SK-MEL-28 melanoma, 71.2%; in the assay on SK-MEL-2 melanoma, 19.3%; with EKVX NSCLC it was 49.7%; with SN12C renal, 44.8%. Besides, the growth in the assay with UO-31 renal is 47.8%; with TK-10 renal, 63.9%; in the assay with ACHN renal, 53.2%; in the assay with CAKI-1 renal it was 34.1%; with A498 renal, -3.04% (active); in the assay with CCRF-CEM leukemia, 24%. In addition, in the assay with MOLT-4 leukemia, the growth was 32.6%.
`CCOc1cc(\C=N/N=C(N)/C(N)=N\N=C/c2ccc(O)c(OCC)c2)ccc1O`: the growth in the assay with HCT-15 colon is 101%; in the assay with HT29 colon it was -46.5% (active); in the assay with SNB-75 CNS, 116%; with SNB-19 CNS, 109%; with U251 CNS, 95.8%; with PC-3 prostate, 82.4%. Also, the growth with UACC-62 melanoma is 95.3%; with LOX IMVI melanoma it was 103%; in the assay on SK-MEL-28 melanoma, 103%; with SK-MEL-2 melanoma it was 126%; in the assay with EKVX NSCLC, 106%; in the assay on SN12C renal, 101%. In addition, the growth in the assay with UO-31 renal was 88.7%; in the assay on TK-10 renal, 127%; in the assay with ACHN renal, 96.5%; in the assay with CAKI-1 renal it was 94.5%; in the assay on A498 renal it was 106%; in the assay with CCRF-CEM leukemia it was 49.7%. Further, the growth in the assay with MOLT-4 leukemia is 59.2%.
With `COc1cc(/C=N/NC(=O)c2ccc3nc(-c4ccc(Cl)cc4)[nH]c3c2)cc(OC)c1OC`, the growth was 96% in the assay with HCT-15 colon; 39.9% with HT29 colon; 86.6% in the assay with SNB-75 CNS; 71% in the assay on SNB-19 CNS; 59.9% with PC-3 prostate; 41.9% in the assay on SK-MEL-5 melanoma. The growth is 28.7% in the assay on UACC-62 melanoma; 50.6% in the assay with LOX IMVI melanoma; 46.5% in the assay on SK-MEL-28 melanoma; 83.6% with SK-MEL-2 melanoma; 95.8% in the assay with EKVX NSCLC; 68.5% in the assay with SN12C renal. Moreover, the growth was 88.3% in the assay on UO-31 renal; 77.4% with TK-10 renal; 67.4% with ACHN renal; 76% in the assay on CAKI-1 renal; -1.95% (active) in the assay on A498 renal; 36.6% in the assay with CCRF-CEM leukemia. For the same molecule, the growth in the assay with MOLT-4 leukemia is 41.6%.
For `C=C(C)[C@@H]1CC[C@]2(COC(=O)c3cccnc3)CC[C@]3(C)[C@H](CC[C@@H]4[C@@]5(C)CCCN(C(=O)c6cccnc6)C(C)(C)[C@@H]5CC[C@]43C)[C@@H]12`, the growth in the assay on HCT-15 colon was 24.9%; with HT29 colon it was 32.3%; in the assay on SNB-75 CNS, 53.3%; in the assay with SNB-19 CNS, 47.1%; with U251 CNS, 25.6%; with PC-3 prostate, 14.6%. For the same molecule, the growth is 28.4% in the assay with UACC-62 melanoma; 21.3% in the assay with LOX IMVI melanoma; 51.3% in the assay with SK-MEL-28 melanoma; 65.3% in the assay with SK-MEL-2 melanoma; 49.6% in the assay with EKVX NSCLC; 38.1% in the assay with SN12C renal. Besides, the growth with UO-31 renal was 35.9%; with TK-10 renal, 51.8%; with ACHN renal it was 29.5%; in the assay with CAKI-1 renal, 32.6%; with A498 renal, 46.7%; in the assay on CCRF-CEM leukemia, 24.9%. In the assay on MOLT-4 leukemia, the growth is 23.6%.
`CN1CCN(c2ccc(Nc3ncc4[nH]c(=O)n(Cc5ccccc5N)c4n3)cc2)CC1`: the growth in the assay on HCT-15 colon was 106%; with HT29 colon, 80.2%; in the assay on SNB-75 CNS, 39.9%; with SNB-19 CNS it was 107%; with U251 CNS, 100%; in the assay on PC-3 prostate it was 83.1%. Also, the growth is 97.6% in the assay with UACC-62 melanoma; 88.7% with LOX IMVI melanoma; 111% in the assay on SK-MEL-28 melanoma; 104% with SK-MEL-2 melanoma; 102% with EKVX NSCLC; 86.5% with SN12C renal. Also, the growth with UO-31 renal is 62.5%; in the assay with TK-10 renal it was 86.4%; in the assay on ACHN renal, 89.9%; with CAKI-1 renal, 66.4%; with A498 renal it was 66.4%; in the assay with CCRF-CEM leukemia, 96.4%. The growth with MOLT-4 leukemia was 93.4%.
Take `COc1cc2ncnc(Nc3ccc(S(=O)(=O)Nc4cc(C)on4)cc3)c2cc1OCCCN1CCOCC1`: the growth in the assay on HCT-15 colon is 105%; with HT29 colon, 101%; in the assay on SNB-75 CNS, 90.8%; with SNB-19 CNS it was 101%; with PC-3 prostate, 103%; in the assay with SK-MEL-5 melanoma it was 97.1%. Besides, the growth is 104% with UACC-62 melanoma; 96.4% in the assay with LOX IMVI melanoma; 115% with SK-MEL-28 melanoma; 101% in the assay on SK-MEL-2 melanoma; 93.4% with EKVX NSCLC; 104% in the assay on SN12C renal. Also, the growth with UO-31 renal was 88.1%; in the assay on TK-10 renal, 95.3%; in the assay with ACHN renal, 106%; with CAKI-1 renal, 98%; in the assay on A498 renal, 104%; in the assay on CCRF-CEM leukemia it was 104%. The growth in the assay with MOLT-4 leukemia is 101%.
`Oc1cccc2c1NCCC2`: the growth in the assay with HCT-15 colon was 21.4%; with HT29 colon, 79.5%; with SNB-75 CNS it was 0.864% (active); in the assay on SNB-19 CNS it was 14.9%; in the assay with PC-3 prostate, 9.22% (active); in the assay on SK-MEL-5 melanoma it was -51.2% (active). The growth was 5.24% (active) in the assay with UACC-62 melanoma; 16.4% with LOX IMVI melanoma; 49.5% in the assay with SK-MEL-28 melanoma; -14.9% (active) in the assay on SK-MEL-2 melanoma; 22.3% in the assay with EKVX NSCLC; 11.7% in the assay with SN12C renal. Besides, the growth is 6.25% (active) with UO-31 renal; 23.3% with TK-10 renal; 11.4% with ACHN renal; 15.6% in the assay on CAKI-1 renal; 19.6% with A498 renal; 18.6% with CCRF-CEM leukemia. Besides, the growth in the assay on MOLT-4 leukemia was 28%.
`Cc1ccc2nc(/C=C/c3ccc(N(C)C)cc3)cc(C)c2c1`: the growth was 18% in the assay on HCT-15 colon; 2.01% (active) with HT29 colon; 14.5% in the assay on SNB-75 CNS; 26.2% with SNB-19 CNS; 26.2% in the assay on U251 CNS; 38.9% in the assay on PC-3 prostate. The growth with UACC-62 melanoma was 23.2%; with LOX IMVI melanoma, 34.1%; in the assay on SK-MEL-28 melanoma it was 48.1%; with SK-MEL-2 melanoma, 34.8%; in the assay on EKVX NSCLC, 52.4%; in the assay with SN12C renal, 35.6%. Besides, the growth with UO-31 renal is 33.5%; in the assay on TK-10 renal it was 43.8%; in the assay on ACHN renal it was 32.9%; with CAKI-1 renal, 18.2%; in the assay on A498 renal, 27.2%; with CCRF-CEM leukemia, 17.1%. The growth in the assay with MOLT-4 leukemia was 40%.
